Measured values as given in ChEMBL document CHEMBL3988442, “University of Dundee, Small-Polar-MMV Screening Library” (2021).
Values joined by “and” are separate entries in the source; they are usually repeats but may differ in a detail not shown here. Equal values may be shown once. Out of some 34,000 compounds screened, about 290 (0.85%) showed an effect of 50% or more. What follows is part of a selection rich in strong results, with near analogues and random picks from the rest.

Test system: Plasmodium falciparum
Assay: Plasmodium falciparum sporozoite viability assay
Type: functional, organism-based
Parameters: scale not given: in the data most compounds retested in dose-response had high values

With COc1ccc2cc(C(=O)N3CCCC(n4ccnc4C)C3)[nH]c2c1 (stereo unspecified) the “Percent Effect” value was -4.765%.
With CCn1cc(NC(=O)NCC(c2cccc(OC)c2)N(C)C)cn1 (stereo unspecified) the “Percent Effect” value (10 mM as filed; unlikely as a test dose) was 18.25% and 14.26% and 26.58%.
For O=C1CCCN1Cc1nnc2n1CCN(Cc1ccco1)C2, the “Percent Effect” value was 15.42%.
In the case of CCc1nc(CNC2CCCc3c2cnn3CC)cs1 (stereo unspecified), the “Percent Effect” value (10 mM as filed; unlikely as a test dose) is reported as -15.59% and -14.06%.
For CC(C)(C)CC1CCCN1Cc1nc(-c2ccco2)no1 (stereo unspecified), the “Percent Effect” value (10 mM as filed; unlikely as a test dose) was 58.36% and 65.06%.
Cc1cccc(CN2CCCCC2c2n[nH]cc2-c2cc(C)no2)c1.Cl (stereo unspecified) was tested, and the “Percent Effect” value (10 mM as filed; unlikely as a test dose) was -21.49% and -8.887% and 2.992%.
In the case of COCc1cnc2n1CCN(C(=O)c1ocnc1C)C2C (stereo unspecified), the “Percent Effect” value is reported as 4.866%.
For O=c1[nH]c(CCN2CCCC2Cn2cncn2)nc2ccccc12 (stereo unspecified), the “Percent Effect” value was 9.596%.
For O=C(O)C(F)(F)F.O=C(c1ccsc1)N1C[C@@H]2CCN(c3cccnc3)C[C@@H]2C1, the “Percent Effect” value was 9.933%.
With COCc1noc(-c2ccc(N3CCCC3c3ccc(F)cc3)nc2)n1 (stereo unspecified) the “Percent Effect” value was -8.49%.
In the case of COc1cccc(-c2ncc(CN3C[C@@H]4CC[C@H](C3)N(C)C4=O)s2)c1, the “Percent Effect” value (10 mM as filed; unlikely as a test dose) is reported as 84.86% and 76.95%.
For Cc1ccc(Sc2ccc(N3CCCC(C(=O)O)C3)nn2)cc1 (stereo unspecified), the “Percent Effect” value (10 mM as filed; unlikely as a test dose) was 24.7% and 21.38%.
With CCOC(=O)CSc1ccc(-c2nc(CC)no2)cn1 the “Percent Effect” value (10 mM as filed; unlikely as a test dose) was 40.67% and 46.73%.
In the case of CC(C)(C)n1ncc2c1CCCC2NCc1ccsc1 (stereo unspecified), the “Percent Effect” value (10 mM as filed; unlikely as a test dose) is reported as 82.25% and 82.56%.
Cc1nn(C)cc1-c1cncn1CCc1ccc2c(c1)OCCO2.Cl was tested, and the “Percent Effect” value (10 mM as filed; unlikely as a test dose) was 35.23% and 54.6% and 46.78%.
For CN(C)CCOCC1CN(Cc2ccc(F)cc2)Cc2nnn(C)c21.O=C(O)C(F)(F)F.O=C(O)C(F)(F)F (stereo unspecified), the “Percent Effect” value was 3.947%.
O=C(CCOc1ccccc1F)N1CCC(O)CC1 was tested, and the “Percent Effect” value (10 mM as filed; unlikely as a test dose) was -2.056% and -15.58% and -4.248%.
With Cc1cs/c(=N/C(=O)c2csc(NCC(C)C)n2)[nH]1 the “Percent Effect” value (10 mM as filed; unlikely as a test dose) was -15.12% and -26.88%.
Cl.Fc1ccccc1OCCc1cc(C2CNCCO2)n[nH]1 (stereo unspecified) was tested, and the “Percent Effect” value was -0.03121%.
For CN(C)C(=O)NCC1CC2(CO1)CN(c1nncs1)C2 (stereo unspecified), the “Percent Effect” value was 9.107%.
CC(C)Oc1ccc(CNC(=O)NCC(C)(C)C(N)=O)cc1F was tested, and the “Percent Effect” value was -18.14%.
In the case of O=C(c1[nH]nc(C2CC2)c1Cl)N1CCN(C2CC2)C(=O)C1, the “Percent Effect” value (10 mM as filed; unlikely as a test dose) is reported as 67.53% and 69.62%.
With CN(C)CCNC(=O)[C@H]1C[C@@H]2CN(C(=O)NCc3ccccc3)C[C@H]1O2.O=C(O)C(F)(F)F the “Percent Effect” value was -11.68%.
With O=C(CC1CC1)N1Cc2nccn2CC(Cn2ncccc2=O)C1 (stereo unspecified) the “Percent Effect” value was 1.18%.
With Cc1noc(NC(=O)c2ccc(OC(F)(F)F)cc2)n1 the “Percent Effect” value was -13.94%.
With O=C(Cc1ccc(F)cc1)N1CCn2c(Cn3cncn3)cnc2C1 the “Percent Effect” value was 8.505%.
With Cc1ccnc(NC(=O)c2cncc(C3CCNCC3)n2)c1 the “Percent Effect” value was 28.13%.
For O=C(c1ccc[nH]1)N1C[C@H]2CN(Cc3cccc(F)c3)C(=O)[C@H]2C1, the “Percent Effect” value was 12.11%.
With CN(C)CCNC(=O)c1sc2ccccc2c1C1CCC(CN)CC1.Cl (stereo unspecified) the “Percent Effect” value was 13.87%.
For Cc1cc(CC2COCCN(CCc3ccccc3)C2)ncn1 (stereo unspecified), the “Percent Effect” value was 5.745%.
For Cc1[nH]/c(=N\C(=O)c2csc(NC3CCCC3)n2)sc1C, the “Percent Effect” value (10 mM as filed; unlikely as a test dose) was 52.39% and 34.41%.
For CC(=O)N1CCC1c1nc(-c2ccc(C)s2)no1 (stereo unspecified), the “Percent Effect” value was -4.556%.
For CC(NC(=O)NCCCn1cncn1)c1ccc2c(c1)CC(=O)N2 (stereo unspecified), the “Percent Effect” value was 3.485%.
In the case of COc1cccc(CN2CCCCCC2c2cccc(C)c2)c1O (stereo unspecified), the “Percent Effect” value (10 mM as filed; unlikely as a test dose) is reported as 44.13% and 43.49% and 59.81%.
With Cc1cccc2sc(NC(=O)CN3CCCC(O)(CO)C3)nc12 (stereo unspecified) the “Percent Effect” value (10 mM as filed; unlikely as a test dose) was -25.02% and -31.47%.
With CC(=O)Nc1nc(C(=O)NCc2ccc(N3CCOC(C)C3)nc2)cs1 (stereo unspecified) the “Percent Effect” value was 13.32%.
For CCc1cc(O)nc(C2CCCN2C(=O)c2cc(CC)on2)n1 (stereo unspecified), the “Percent Effect” value was 0.3331%.
With COc1cccc2ccn(CC(=O)NCC(C)C)c12 the “Percent Effect” value (10 mM as filed; unlikely as a test dose) was 1.134% and -1.268%.
Cc1cc(OCCC(=O)NCc2ccc(F)cc2)nnc1C was tested, and the “Percent Effect” value was 1.961%.
In the case of CCc1nc(C2CCCN(C(=O)NCCOC)C2)no1 (stereo unspecified), the “Percent Effect” value is reported as 15.54%.
With CN1CCC(c2n[nH]cc2-c2ccnc(N)c2)C1 (stereo unspecified) the “Percent Effect” value was 2.531%.
Cc1cc(Cc2cccc(C(F)(F)F)c2)cc(C2CCCNC2)n1 (stereo unspecified) was tested, and the “Percent Effect” value was 4.537%.
For Cc1cc(CN2CCN(C(=O)CCCc3nc(C(C)C)no3)CC2)on1, the “Percent Effect” value was 13.41%.
With Cc1ccc(CCNC(=O)Nc2cc(C(F)(F)F)c[nH]c2=O)o1 the “Percent Effect” value was -6.166%.
O=C(Nc1ccc(Cl)cc1)c1nn(C2CCS(=O)(=O)C2)c2c1CCCC2 (stereo unspecified) was tested, and the “Percent Effect” value (10 mM as filed; unlikely as a test dose) was -17.96% and -20.43%.
CCC(CC)c1nnc(NC(=O)N2CCC(C(N)=O)CC2)s1 was tested, and the “Percent Effect” value (10 mM as filed; unlikely as a test dose) was -8.76% and -13.24%.
NC(=O)c1ccc(NC(=O)Cn2cc(I)cn2)cc1 was tested, and the “Percent Effect” value (10 mM as filed; unlikely as a test dose) was 84.67% and 86.35% and 89.46%.
Cc1nc(CN(C)Cc2cc3c(cc2OC(F)F)OCO3)cs1 was tested, and the “Percent Effect” value (10 mM as filed; unlikely as a test dose) was -8.742% and -16.17%.
For OCC1CCCN1c1cc(NCCc2ccsc2)ncn1 (stereo unspecified), the “Percent Effect” value (10 mM as filed; unlikely as a test dose) was 86.32% and 73.55%.
O=C(Cn1cnc2cc3c(cc21)OCCCO3)NCCc1ccccc1 was tested, and the “Percent Effect” value (10 mM as filed; unlikely as a test dose) was 3.571% and -13.25% and -3.678%.
COCc1noc(-c2ccc(N3CCCCC3CO)nc2)n1 (stereo unspecified) was tested, and the “Percent Effect” value (10 mM as filed; unlikely as a test dose) was 100.3% and 99.37% and 102%.
With Cc1cc(-c2cc(F)ccc2C(=O)O)nc(C2CCCCN2C(C)C)n1 (stereo unspecified) the “Percent Effect” value was 4.863%.
In the case of C[C@H](NS(C)(=O)=O)C(=O)NCc1cc(-c2ccco2)n[nH]1, the “Percent Effect” value is reported as -6.52%.
For C(=C\c1ccc(CN2CCCC2)cn1)/c1ccccc1, the “Percent Effect” value (10 mM as filed; unlikely as a test dose) was 78.68% and 64.66%.
In the case of CC(C)Oc1ccc2c(NC(=O)[C@H](C)O)nn(CC(F)(F)F)c2c1, the “Percent Effect” value (10 mM as filed; unlikely as a test dose) is reported as -22.23% and -11.46%.
For COC(=O)CCCNC(=O)N1CCc2c([nH]c3ccc(Cl)cc23)C1, the “Percent Effect” value (10 mM as filed; unlikely as a test dose) was 80.07% and 78.06%.
Cc1cnn(CC2CN(Cc3ccccn3)CCO2)c1 (stereo unspecified) was tested, and the “Percent Effect” value was -1.077%.
For CN(Cc1nccn1C)c1ccc(-c2nccn2C)nn1, the “Percent Effect” value (10 mM as filed; unlikely as a test dose) was -4.7% and -1.79%.
For O=C(NCCc1ccccc1)N1CCC(C2OCCO2)CC1, the “Percent Effect” value (10 mM as filed; unlikely as a test dose) was 28.36% and 65.96%.
In the case of CC(=O)N1CCC(c2cc(C(F)(F)F)nc3nccn23)CC1, the “Percent Effect” value is reported as 1.841%.
Cc1nc(C)n(CC2CCCN(CCOc3ccc(C#N)cc3)C2)n1 (stereo unspecified) was tested, and the “Percent Effect” value was -0.23%.
